Results taken from PubChem BioAssay (NCI).
Compounds without any hit were thinned out: in the full panel of roughly 79,000, 15% have a hit. Calls of active or inactive are those of the source. Rule as the data show it: active = growth inhibition above about 70%; inactive = the rest. Where a SMILES comes first, the peptide text is derived from it. The star is where a group is joined. Cbz = O=C(OCc1ccccc1)*; OBn = c1ccc(CO*)cc1

Assay: NCI Yeast Anticancer Drug Screen. Data for the rad50 strain (AID 155);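 also: 0% = growth of vehicle-only cultures of the same strain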
Settings: S. cerevisiae rad50 strain growth inhibition; at 50.0 µM; stronger effect = higher value
Procedure, shortened: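 Relative growth inhibition (compound vs vehicle) was measured in yeast with a defined repair-gene alteration.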

SMILES	growth inhibition
CC12CCC(/C(=C/N(O)/C=C3\C(=O)C4(C)CCC3C4(C)C)C1=O)C2(C)C	-17.6% (inactive)
COc1ccc(C(=O)OCc2ccccc2CN2CCOCC2)cc1	0.75% (inactive)
Cc1ccccc1C(=O)N(C(C)C)C(C)C	12.8% (inactive)
CCCCCCCCCCCCCCCCCCCCCC(C)C	-8% (inactive)
CC1(C)CCCCC1=O	-0.15% (inactive)
Cc1cnc(NCCCCNc2ncc(C)c(-c3ccccc3O)n2)nc1-c1ccccc1O	-5.25% (inactive)
O=C(NC(CO)C(=O)N1CCCC1C(=O)OCc1ccccc1)OCc1ccccc1 (stereo not drawn) (Cbz-Ser-Pro-OBn; configuration not given here)	8.55% (inactive)
COC(=O)c1cccc(=O)o1	2.55% (inactive)
CSC(=Nc1ccc([N+](=O)[O-])cc1C#N)NC(=O)c1ccccc1	-28.2% (inactive)
COc1ccc(CCN=C2CCC(C(=O)NCCc3ccc(OC)c(OC)c3)N2)cc1OC (stereo not given)	-12.9% (inactive)
Cc1cccc(C)c1NC(=O)CCC(=O)CC(=O)C(C)C	-2.6% (inactive)
CC(=O)Nc1ccc(C2CC(c3ccc([N+](=O)[O-])cc3)=Nc3ccccc3S2)cc1 (stereo not given)	32.8% (inactive)
Clc1cnnc2nc[nH]c12	-10.8% (inactive)
CC(C)(C)C1CCC2c3c([nH]c4ncccc34)C3C(=O)N(c4ccccc4)C(=O)C3C2C1 (stereo not given)	20.4% (inactive)
COc1cccc(N2C(=O)[C@H]3[C@H]4CC(C(C)(C)C)CC[C@H]4c4c([nH]c5ccccc45)[C@H]3C2=O)c1 (stereo not given in full)	1.65% (inactive)
CC1(c2nc3ccccc3[nH]2)CCC(C(=O)O)C(C)(C)O1 (stereo not given)	1.75% (inactive)
Cc1nc(C(N)=O)c(=O)[nH]c1C	2.25% (inactive)
N#CC(C#N)=CNC(=S)Nc1ccc(Cl)c(Cl)c1	44.1% (inactive)
NC(CC(=O)O)C(=O)OCc1cccc(N=Nc2ccccc2)c1 (stereo not given)	7.8% (inactive)
Cc1ccc(/C=N/n2c(Cc3ccccc3)n[nH]c2=O)cc1	16.9% (inactive)

SMILES	growth inhibition
CC(C)=CCC/C(C)=C/CC/C(C)=C/C1CCC(=O)C1(C)C (stereo not given)	5% (inactive)
O=C(CSc1cc(Cl)c(Cl)cc1Cl)Nc1cccc(Cl)c1	-7.9% (inactive)
COc1ccc(C2Cc3cc(OC)c(OC)cc3C(c3ccccc3)N2)cc1OC (stereo not given)	8.7% (inactive)
COc1ccc(Cc2cn(C)cc(Cc3ccc(OC)cc3)c2=O)cc1	4.7% (inactive)
O=C1CCCC(c2ccccc2)O1 (stereo not given)	-3.1% (inactive)
C[N+](C)(C)c1cc(Br)c(O)c(Br)c1	1.85% (inactive)
CCOC1(C)OC2OC(COC(C)=O)C(OC(C)=O)C(OC(N)=O)C2O1 (stereo not given)	-11.8% (inactive)
CC(=O)Nc1c(Cl)cc(N)cc1Cl	9.35% (inactive)
CCN(CC)c1ccc(C=O)cc1	6.8% (inactive)
C=CNC(=S)n1nc(-c2ccccc2NC(=O)C(F)(F)F)c(=O)n(C(=S)NC=C)c1=S	31.4% (inactive)
COc1cc(/C=C2\SC(=S)N(/C=C(/C#N)C(=O)c3ccc4ccccc4c3)C2=O)cc(OC)c1OC	21.3% (inactive)
C#CCN(CC#C)C(=O)CCCCCCCCC=C	97% (active)
CCNc1ncnc2c1cnn2C	0.45% (inactive)
Cc1ccc(C(c2ccc(C)c(C)c2)C(O)C(O)C(O)C(O)CO)cc1C (stereo not given)	-4.8% (inactive)
CCCCNS(=O)(=O)c1cc(C(=O)O)cc(C(=O)O)c1	2.55% (inactive)
NC(=S)c1cc[n+]([O-])cc1	8.65% (inactive)
Cc1cccc(Cl)c1NC1=NCCN1C(=O)CC(=O)c1ccccc1	54.1% (inactive)
Clc1cccc(NNc2cccc(Cl)c2)c1	-11.5% (inactive)
CCCCCCCCCCCCCCCCOc1ccc(C(=O)O)cc1	1.4% (inactive)
Cc1cc[n+](-c2nc3c([O-])n(C)c(=O)n(C)c-3n2)cc1	0.65% (inactive)

Assay: NCI Yeast Anticancer Drug Screen. Data for the mec2-1 strain (AID 157)
Settings: S. cerevisiae mec2-1 strain, at 50.0 µM, stronger effect = higher value
Procedure, shortened: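 Using mec2-1 yeast: add compound, measure growth, express inhibition versus vehicle-treated cultures.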

SMILES	growth inhibition
CC12CCC(/C(=C/N(O)/C=C3\C(=O)C4(C)CCC3C4(C)C)C1=O)C2(C)C	-11.8% (inactive)
COc1ccc(C(=O)OCc2ccccc2CN2CCOCC2)cc1	12.5% (inactive)
Cc1ccccc1C(=O)N(C(C)C)C(C)C	-6.45% (inactive)
CCCCCCCCCCCCCCCCCCCCCC(C)C	0.8% (inactive)
CC1(C)CCCCC1=O	-1.8% (inactive)
Cc1cnc(NCCCCNc2ncc(C)c(-c3ccccc3O)n2)nc1-c1ccccc1O	1.55% (inactive)
O=C(NC(CO)C(=O)N1CCCC1C(=O)OCc1ccccc1)OCc1ccccc1 (stereo not drawn) (Cbz-Ser-Pro-OBn; configuration not given here)	7% (inactive)
COC(=O)c1cccc(=O)o1	0.1% (inactive)
CSC(=Nc1ccc([N+](=O)[O-])cc1C#N)NC(=O)c1ccccc1	-19.9% (inactive)
COc1ccc(CCN=C2CCC(C(=O)NCCc3ccc(OC)c(OC)c3)N2)cc1OC (stereo not given)	-18.9% (inactive)
Cc1cccc(C)c1NC(=O)CCC(=O)CC(=O)C(C)C	-4.85% (inactive)
CC(=O)Nc1ccc(C2CC(c3ccc([N+](=O)[O-])cc3)=Nc3ccccc3S2)cc1 (stereo not given)	24.6% (inactive)
Clc1cnnc2nc[nH]c12	-7.4% (inactive)
CC(C)(C)C1CCC2c3c([nH]c4ncccc34)C3C(=O)N(c4ccccc4)C(=O)C3C2C1 (stereo not given)	-6.15% (inactive)
COc1cccc(N2C(=O)[C@H]3[C@H]4CC(C(C)(C)C)CC[C@H]4c4c([nH]c5ccccc45)[C@H]3C2=O)c1 (stereo not given in full)	-18.9% (inactive)
CC1(c2nc3ccccc3[nH]2)CCC(C(=O)O)C(C)(C)O1 (stereo not given)	-11.2% (inactive)
Cc1nc(C(N)=O)c(=O)[nH]c1C	2.3% (inactive)
N#CC(C#N)=CNC(=S)Nc1ccc(Cl)c(Cl)c1	39.7% (inactive)
NC(CC(=O)O)C(=O)OCc1cccc(N=Nc2ccccc2)c1 (stereo not given)	-8.35% (inactive)
Cc1ccc(/C=N/n2c(Cc3ccccc3)n[nH]c2=O)cc1	5.1% (inactive)

SMILES	growth inhibition
CC(C)=CCC/C(C)=C/CC/C(C)=C/C1CCC(=O)C1(C)C (stereo not given)	-38.4% (inactive)
O=C(CSc1cc(Cl)c(Cl)cc1Cl)Nc1cccc(Cl)c1	-6.9% (inactive)
COc1ccc(C2Cc3cc(OC)c(OC)cc3C(c3ccccc3)N2)cc1OC (stereo not given)	18.7% (inactive)
COc1ccc(Cc2cn(C)cc(Cc3ccc(OC)cc3)c2=O)cc1	0.8% (inactive)
O=C1CCCC(c2ccccc2)O1 (stereo not given)	-14.2% (inactive)
C[N+](C)(C)c1cc(Br)c(O)c(Br)c1	31.9% (inactive)
CCOC1(C)OC2OC(COC(C)=O)C(OC(C)=O)C(OC(N)=O)C2O1 (stereo not given)	0.05% (inactive)
CC(=O)Nc1c(Cl)cc(N)cc1Cl	-23.4% (inactive)
CCN(CC)c1ccc(C=O)cc1	-11.1% (inactive)
C=CNC(=S)n1nc(-c2ccccc2NC(=O)C(F)(F)F)c(=O)n(C(=S)NC=C)c1=S	38.5% (inactive)
COc1cc(/C=C2\SC(=S)N(/C=C(/C#N)C(=O)c3ccc4ccccc4c3)C2=O)cc(OC)c1OC	11.8% (inactive)
C#CCN(CC#C)C(=O)CCCCCCCCC=C	96.5% (active)
CCNc1ncnc2c1cnn2C	-1.45% (inactive)
Cc1ccc(C(c2ccc(C)c(C)c2)C(O)C(O)C(O)C(O)CO)cc1C (stereo not given)	-2.6% (inactive)
CCCCNS(=O)(=O)c1cc(C(=O)O)cc(C(=O)O)c1	-7% (inactive)
NC(=S)c1cc[n+]([O-])cc1	2.55% (inactive)
Cc1cccc(Cl)c1NC1=NCCN1C(=O)CC(=O)c1ccccc1	-9.2% (inactive)
Clc1cccc(NNc2cccc(Cl)c2)c1	-16.8% (inactive)
CCCCCCCCCCCCCCCCOc1ccc(C(=O)O)cc1	0.75% (inactive)
Cc1cc[n+](-c2nc3c([O-])n(C)c(=O)n(C)c-3n2)cc1	10.6% (inactive)
